Screening results: PubChem, National Center for Advancing Translational Sciences (NCATS)
Rows were chosen to be rich in hits. Some 6.2% of all compounds tested hit in one or more screens of this group.
HT1080-NT tox: kills 2HG-producing HT-1080-NT fibrosarcoma cells. HT-1080-NT fibrosarcoma viability, CellTiter-Glo ATP luminescence, 48 h. Potency, µM (top dose mostly 46.1 µM), usual class: cytotoxic. actives 1.6% (n = 360,000). AID 686970;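 also: NT is the 2HG producing partner of a matched IDH1 knockdown line; nearly all actives have a fitted effect of over 55% in size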
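750 cells/well, RPMI + 5% FBS; 2 h settle, compound pin-transfer, 48 h at 37 degrees C. CellTiter-Glo 10 min RT, luminescence. Normalized to DMSO and media-only wells.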
HT1080 IDH1KD tx: HT-1080 IDH1 knockdown cell toxicity (counter line) | Potency, µM (doses to about 46.1 µM), most hits filed as cytotoxic | actives 2% (n = 360,000) | AID 686971 | HT-1080 IDH1 knockdown viability, ATP luminescence, 48 h
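IDH1KD HT-1080 cells, 750/well, RPMI + 5% FBS; compound pinned after 2 h settling; 48 h, 37 °C; CellTiter-Glo luminescence; % activity normalised to DMSO and no-cell wells; curves fitted, classed by r2 and efficacy.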
KB-3-1 tox: KB-3-1 parental cell cytotoxicity. KB-3-1 viability, CellTiter-Glo ATP luminescence, 72 h. actives 1.4% (n = 400,000). Potency, µM (top dose mostly 46.1 µM), most hits filed as cytotoxic; also: nearly all actives have a fitted effect of over 60% in size
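Viability of parental KB-3-1 cells, measured by CellTiter-Glo luminescence, followed a 72 h incubation at 37 °C with pinned compounds in phenol-red-free DMEM containing 10% FBS.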
KB-V1 MDR tox: kills drug-selected multidrug resistant KB-V1 cells; Potency, µM (highest dose often 46.1 µM), actives largely listed as cytotoxic; actives 3.4% (n = 400,000); KB-V1 MDR cells viability, CellTiter-Glo, 72 h; also: nearly all actives have a fitted effect of over 60% in size
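In this primary screen, KB-V1 cells overexpressing P-gp are incubated with library compounds (lowest to highest concentration) for 72 h at 37 degrees C before a luminescent ATP viability read.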
ATXN viability: cell viability loss in ATXN counter-screen. S2 cells (HEK-293 line with an ATXN2-luciferase reporter) viability, CellTiter-Fluor protease fluorescence, 24 h. Potency, µM (titrated, usually from 56.7 µM), actives largely listed as cytotoxic. actives 0.49% (n = 400,000). AID 651635; also: nearly all actives have a fitted effect of over 40% in size
ATXN2 expr inh: ATXN2 expression inhibition; Potency, µM (series often up to 57 µM), most hits filed as inhibitors; HEK-293 ATXN2-luciferase reporter, luminescence, 24 h; actives 0.72% (n = 360,000); AID 1745845; also: nearly all actives have a fitted effect of over 55% in size
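qHTS (up to 57 uM final) was run with 24 h compound exposure of reporter cells at 37 °C. Each well was multiplexed: SteadyGlo luminescence measured ATXN2-luciferase expression after a fluorogenic Gly-Phe-AFC viability readout (25 uM final).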
A number is an active result; – = inactive; ? = inconclusive; · = no result shown; [ ] = dose if it differs, or a comment. Calls follow the shape of the dose curve; as a rule, active = well fitted curve in the direction sought with a large enough effect; inconclusive = small, poorly fitted or top-dose-only effect, or another doubt; inactive = no such curve, though single readings can be large; an effect the other way counts as inactive or inconclusive.

SMILES | HT1080-NT tox | HT1080 IDH1KD tx | KB-3-1 tox | KB-V1 MDR tox | ATXN viability | ATXN2 expr inh
CC(C)CC(=O)Nc1ccc2c(c1)OCO2 | – | – | – | – | – | –
O=c1cc(N2CCN(c3cccc(Cl)c3)CC2)[nH]c(=O)n1C1CCCCC1 | – | – | ? | ? | – | ?
Cc1cccc(N=N/C(=C\O)C(=O)c2cccs2)c1 | ? | 13µM | – | 26µM | ? | ?
COc1ccc(CNC(=O)Nc2nc(C(N)Cc3ccc(C(F)(F)F)cc3)cs2)cc1 (centres undefined) | ? | ? | ? | ? | – | ?
CC(=O)Nc1ccc(NC(=O)/C=C/c2ccc3c(c2)OCO3)cc1 | ? | – | – | – | · | –
CN(Cc1ccccc1)C(=O)CCSc1nc(-c2ccc3c(c2)OCO3)cc(C(F)(F)F)n1 | – | ? | – | 2.59µM | – | –
CC1(c2nc3ccccc3[nH]2)c2ccccc2C(=O)N1Cc1ccccc1 (centres undefined) | – | – | – | ? | – | –
Nc1cccc[n+]1C(c1ccnc2ccccc12)[n+]1ccccc1N | · | · | – | – | · | ·
O=C(C(Sc1ccccc1)c1ccccc1)N1CCOCC1 (centres undefined) | – | – | – | 18µM | – | –
COc1ccc(NC(=O)C2CCCN(c3nnc(C)c4c(C)n(-c5ccccc5)nc34)C2)cc1Cl (centres undefined) | · | · | – | – | 11µM | 13µM
CCOC(=O)C1(Cc2cccc(F)c2)CCN(Cc2cnc(C)s2)CC1 | – | – | – | ? | – | –
Cc1cc2nc(SCCOC(=O)Nc3ccccc3)nc(C)c2cc1C | – | – | – | 20.6µM | – | –
O=C(/C(=C/O)N=Nc1ccccc1)c1ccncc1 | ? | –[9.24 µM] | – | – | – | –
Cc1cc(C)nc(N2CCCC(C(=O)NCCc3ccc(F)cc3)C2)n1 (centres undefined) | – | – | – | 18µM | – | –
COc1ccc(CN2CCc3nnc(CCc4ccccc4)n3CC2)c(OC)c1C | · | · | · | · | – | ·
CCOc1cc(CNCCCN2CCOCC2)ccc1OCC(=O)Nc1cccc2ccccc12 | 10µM | 11.2µM | – | – | ? | –
CCOC(=O)[C@]12CCC=C1N(Cc1cccc3ccccc13)C(=O)[C@H](CC(=O)NCc1ccc(C)o1)C2 | ? | ? | – | 12µM | ? | –
CSc1ccccc1NC(=O)CSCc1ccccc1Br | – | – | – | ? | – | –
CN(C)/C(CN1CCOCC1)=C1\N=C(c2ccccc2)OC1=O | – | – | – | 16µM | ? | –
Cc1ccc(S(=O)(=O)Nc2ccc(O)c3cccnc23)cc1 | – | ? | – | – | ? | 22.4µM
N/C(=N\OC(=O)N1CCOCC1)c1ccc(Cl)cc1 | – | – | ? | – | – | –
C/C(=N\NC(=O)c1cccc(S(=O)(=O)Nc2ccc(C)cc2C)c1)c1ccncc1 | – | – | – | – | – | –
CC(=O)c1ccccc1-c1ccc2c(c1)CC(CNC(=O)c1cc(C)on1)O2 (centres undefined) | · | · | · | · | – | ·
CCCc1cc(=O)oc2cc(C)cc(O)c12 | – | – | 15µM | 13µM | – | –
COc1ccc(-c2cnnc(N/N=C/c3ccc(O)c(OC)c3)n2)cc1 | ? | 5.2µM | 4.1µM | 5.8µM | – | –
SMILES | HT1080-NT tox | HT1080 IDH1KD tx | KB-3-1 tox | KB-V1 MDR tox | ATXN viability | ATXN2 expr inh
O=C(Nc1ccc(S(=O)(=O)N2CCCC2)cc1)c1ccc(OCC2CCCO2)cc1 (centres undefined) | ? | ? | 20.6µM | ? | – | –
COc1ccc(OC)c(CNC(=O)c2[nH]c(C(F)(F)F)nc2-c2ccccc2)c1 | – | – | – | – | – | ?
COc1ccc(C(=O)N(C)Cc2cnn(Cc3ccccc3)c2)cc1S(=O)(=O)N1CCOCC1 | 5.8µM | 5.8µM | 5.8µM | – | – | ·
Cn1c(SCC(=O)Nc2nc3ccccc3s2)nnc1-c1ccccc1 | – | – | – | – | – | –
C/C(=N\NC(=O)c1nnn(-c2nonc2N)c1-c1ccccc1)c1ccccc1O | ? | 1.84µM | ? | – | – | ?
COc1ccc(-c2ccc(-c3nc4c(c(=O)[nH]c(=O)n4Cc4ccccc4)n3C)o2)c([N+](=O)[O-])c1 | – | – | ? | – | – | –[11.3 µM]
Cc1ccsc1C=Nc1ccc(O)cc1 | – | 23µM | – | – | – | –
COc1cc(/C=C/C(=O)N2CCC=CC2=O)cc(OC)c1OC | 5.8µM | 4.11µM | ? | ? | 10µM | 10µM
Cc1nc2c3ccccc3nc(SCC(=O)c3ccc(Cl)cc3)n2n1 | – | – | – | 10µM | – | –
CCc1ccc(C(=O)C(C)OC(=O)Cc2n[nH]c(=O)c3ccccc23)cc1 (centres undefined) | ? | 13µM | 9.2µM | ? | – | –
CCCCn1nnnc1C1(C)CCC(=O)N1CCc1ccccc1F (centres undefined) | – | – | – | ? | – | –
COc1cc(-c2ccc(=O)[nH]n2)ccc1OC(F)F | – | – | 0.461µM | 0.0517µM | – | –
C=CCSc1nnc(C2CCCN(Cc3ccccc3O)C2)n1C (centres undefined) | · | · | · | · | – | ·
N#C/C(=N/Nc1ccc(OC(F)(F)F)cc1)C(N)=S | 23µM | 16µM | ? | ? | · | ·
CC(C)c1cc2c(cc1S(=O)(=O)O)[C@@]1(C)CCC[C@@](C)(C(=O)O)[C@@H]1CC2 | · | · | · | · | – | –
CC(=O)Nc1ccc([C@H](C)C(=O)Nc2ncc(C(C)C)s2)cc1 | · | · | · | · | · | 0.34µM
N#Cc1cccc(NC(=O)c2cc(C3CCCCN3C(=O)c3ccccn3)on2)c1 (centres undefined) | ? | – | – | – | – | –
O=C(CCC1N=C2c3ccccc3N=C(SCC(=O)Nc3cccc(Cl)c3)N2C1=O)NCc1ccco1 (centres undefined) | · | · | – | – | ? | –
COc1ccc2cc(CN(CC3CCCO3)C(=O)Nc3ccccc3OC)c(=O)[nH]c2c1 (centres undefined) | 2.59µM | 2.31µM | 5.17µM | 11.6µM | ? | –
O=C(Cc1ccc(F)cc1)NCc1ccc2c(c1)CCN2C(=O)c1ccc(F)cc1 | · | · | – | – | · | ·
CCc1ccc(C(=O)c2cn(CC(=O)Nc3ccc(F)cc3)c3cc4c(cc3c2=O)OCO4)cc1 | · | · | ? | – | – | –
Cc1ccc(S(=O)(=O)n2ccc3c(OCCOCCNCc4ccc(F)cc4)cccc32)cc1 | 16µM | 21µM | ? | ? | – | –
COc1ccc(/C=N/Nc2nonc2N)cc1OC | – | – | ? | ? | – | –
COc1cc(/C=C/C(C)=O)cc(OC)c1OC | – | – | 23.1µM | – | – | –
